Test results as given in PubChem BioAssay AID1346428 (National Center for Advancing Translational Sciences (NCATS), 2018).
In all, about 48,000 compounds went through this assay and about 1,200 (2.5%) were called active. Inconclusive results (about 2%) are left out.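 How the source made its calls: active means activation of at least 60% and not above a set upper limit (about 1 call in 100 departs from these limits); inconclusive means activation of 40% to 60%, or above that upper limit; inactive means activation under 40%.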 The entries come from a sample that favours actives as a whole.
Further: 0% is about no effect.

What follows are molecules tested against Probable G-protein coupled receptor 32 (Homo sapiens) (UniProt O75388) (assay: qHTS for Agonists of Human Resolvin D1 Receptor DRV1). Conditions: CHO-K1 GPR32 beta-arrestin PathHunter luminescence, 90 min; at 76.9 µM; hits give high values; zero percent set by DMSO-only wells.
Sequence of Probable G-protein coupled receptor 32 (Homo sapiens) (O75388 whole entry, looked up, the tested form may be a part): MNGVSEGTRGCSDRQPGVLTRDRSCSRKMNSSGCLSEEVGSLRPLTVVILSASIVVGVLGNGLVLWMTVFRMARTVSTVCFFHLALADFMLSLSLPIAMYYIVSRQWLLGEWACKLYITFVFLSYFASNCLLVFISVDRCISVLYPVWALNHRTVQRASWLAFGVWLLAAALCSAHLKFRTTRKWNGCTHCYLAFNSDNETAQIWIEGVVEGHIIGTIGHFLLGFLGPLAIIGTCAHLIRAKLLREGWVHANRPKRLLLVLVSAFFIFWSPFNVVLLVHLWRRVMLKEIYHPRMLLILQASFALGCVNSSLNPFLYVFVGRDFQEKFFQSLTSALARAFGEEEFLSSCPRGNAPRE
Procedure, shortened: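 PathHunter enzyme-fragment complementation, CHO-K1 GPR32 stable line; 2,500 cells/well, overnight attach; cpd 90 min 37 °C 5% CO2; detection reagent 1 h RT; chemiluminescence. DMSO = EC0.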
In the case of `O=C(CSc1ncc(CO)n1Cc1ccc(F)cc1)NCc1ccco1`, the activation is reported as 7.63% (inactive).
In the case of `O=C(c1ccc2c(c1)N(Cc1ccccc1)C(=O)c1ccccc1S2(=O)=O)N1CCC(Cc2ccccc2)CC1`, the activation is reported as -8.72% (inactive).
In the case of `COc1cccc(C(=O)Nc2nnc(S(=O)(=O)N3CCOCC3)s2)c1`, the activation is reported as 69.6% (active).
For `CCOC(=O)c1ccc(CN(Cc2ccccc2)S(=O)(=O)c2ccc(Cl)cc2)cc1`, the activation was -16.7% (inactive).
In the case of `CCn1cc(C(=O)NCc2ccc(C)cc2)c(=O)c2cc(S(=O)(=O)N3CCc4ccccc4C3)ccc21`, the activation is reported as 70.1% (active).
In the case of `CN(Cc1ccco1)S(=O)(=O)c1nnc(NC(=O)c2ccccc2)s1`, the activation is reported as 18.1% (inactive).
In the case of `Cc1ccc(Cl)cc1N1CCN(S(=O)(=O)c2cc3[nH]c(=O)c(=O)[nH]c3cc2C)CC1`, the activation is reported as 97% (active).
`O=C(Nc1nc2c(s1)CCCC2)c1ccccc1F` was tested, and the activation was -7.97% (inactive).
`Cc1ccc(NC(=O)Cn2c(=O)n(-c3ccccc3)c(=O)c3c4c(sc32)CCCC4)cc1` was tested, and the activation was -1.44% (inactive).
For `O=C(Nc1cccc(-c2nc3ccccc3o2)c1)c1cccc(Br)c1`, the activation was -18.9% (inactive).
With `CCCC12CN3CC(C)(CN(C1)C3c1ccccc1Cl)C2=O` (stereo not given) the activation was -8.25% (inactive).
For `Cc1cc(N2CCN(c3cccc(C(F)(F)F)c3)CC2)n2nc(-c3ccccc3)nc2n1`, the activation was -14.2% (inactive).
In the case of `COc1cc(OC)cc(C(=O)Nc2c(C(=O)Nc3ccc(F)cc3)oc3ccccc23)c1`, the activation is reported as 1.9% (inactive).
For `Cn1c(=O)c2c(SCC(=O)NCC3CCCO3)nc(-c3ccccc3F)nc2n(C)c1=O` (stereo not given), the activation was -4.7% (inactive).
For `CCOC(=O)C(Cc1ccccc1)NC(=O)CCc1c(C)nc2c(c(C)nn2-c2ccc(C)c(C)c2)c1C` (stereo not given), the activation was -3.74% (inactive).
In the case of `COc1cccc(CNC(=O)Cn2ncn3c(cc4ccccc43)c2=O)c1`, the activation is reported as -1.19% (inactive).
In the case of `CC(C)(C)C1CCc2c(sc(NC(=O)c3ccccc3F)c2C(=O)N2CCCCC2)C1` (stereo not given), the activation is reported as -35.6% (inactive).
`Cn1c(=O)n(C)c2cc(NS(=O)(=O)c3ccc(F)cc3)ccc21` was tested, and the activation was 7.69% (inactive).
In the case of `CCOCCn1ccc2c(OCC(=O)NCc3ccc(C)cc3)cccc2c1=O`, the activation is reported as -7.09% (inactive).
In the case of `O=C1N(Cc2ccccc2)c2ccc(Cl)cc2C1(O)c1c[nH]c2ccccc12` (stereo not given), the activation is reported as 116% (active).
In the case of `COc1ccc(CC(=O)Nc2ccc(-c3nc4ccccc4s3)c(C)c2)cc1`, the activation is reported as 27.8% (inactive).
`CCCn1ccc2c(OCC(=O)NCc3ccc(F)cc3)cccc2c1=O` was tested, and the activation was 76.6% (active).
`CCCCN(CCCC)CCC(O)c1cc2c(Cl)cc(Cl)cc2c2cc(C(F)(F)F)ccc12` (stereo not given) was tested, and the activation was 98.9% (active).
For `Cc1ccc(Cl)cc1N(C)C(=O)C1CCCN(c2ncnc3onc(-c4ccc(F)cc4)c23)C1` (stereo not given), the activation was -22% (inactive).
With `O=C(CCS(=O)(=O)c1cc(Br)cc2c1N(C(=O)C1CC1)CC2)Nc1ccc(C(F)(F)F)cc1` the activation was -8.56% (inactive).
With `COC(=O)c1ccc2c(c1)N(CC(=O)Nc1ccc(C)c(C)c1)C(=O)c1ccccc1S2` the activation was -13.7% (inactive).
For `CCCS(=O)(=O)c1ncc(Cl)c(C(=O)Nc2scc(-c3ccccc3)c2C(=O)OCC)n1`, the activation was 97.2% (active).
With `CCCCCCc1ccc(O)cc1O` the activation was 89.2% (active).
For `Cc1ccc(C)c(N2CCN(C(=O)Cc3c(C(=O)O)c(C)cn3C)CC2)c1`, the activation was -4.29% (inactive).
With `O=C(Nc1cc(C(F)(F)F)ccc1Cl)c1cc2nc(-c3ccc4c(c3)OCO4)cc(C(F)(F)F)n2n1` the activation was -10.2% (inactive).
For `Cc1ccc(Oc2c(C(F)(F)F)oc3c(CN4CCCCC4)c(O)ccc3c2=O)cc1`, the activation was -34.2% (inactive).
For `CCOc1ccc(N(CC)C(=O)c2cc3c(=O)oc4ccccc4c3s2)cc1`, the activation was 21.3% (inactive).
For `CCC(=O)N1CCc2cc(Br)cc(S(=O)(=O)NCc3ccc(Cl)cc3)c21`, the activation was 19.3% (inactive).
With `Cc1cc(C)cc(OC(C)C(=O)Nc2nc3c(s2)CCCC3)c1` (stereo not given) the activation was -14.5% (inactive).
`Cc1ccc(C(=O)Nc2ccc(OCc3cc(=O)n4c(C)csc4n3)cc2)cc1` was tested, and the activation was 3.91% (inactive).
In the case of `Cc1[nH]c2ccccc2c1C(c1ccccc1)c1cccs1` (stereo not given), the activation is reported as 73.6% (active).
`Cc1ccc(NC(=O)C(Cc2ccccc2)NS(=O)(=O)c2ccc3c(c2)oc(=O)n3C)cc1C` (stereo not given) was tested, and the activation was 4.78% (inactive).
In the case of `COc1cccc(Cn2c(SCc3ccc(C(=O)N4CCCCC4)cc3)nc3ccncc32)c1`, the activation is reported as 30.7% (inactive).
In the case of `Cc1ccc2cccc(NC(=O)C(C)Oc3ccc(C)c(C)c3)c2n1` (stereo not given), the activation is reported as -2.89% (inactive).
With `Cc1ccccc1CNC(=O)Cn1c(C)c2cnn(-c3ccccc3)c(=O)c2c1C` the activation was -12.3% (inactive).
With `O=C(CC1Oc2ccc(Cl)cc2NC1=O)NCc1ccccc1` (stereo not given) the activation was -14.9% (inactive).
For `CCC1CCCCN1Cc1c(O)ccc2c(=O)c(Oc3ccccc3Cl)c(C(F)(F)F)oc12` (stereo not given), the activation was 102% (active).
`COc1ccc2c(c1)c(N1CCCC1=O)c(C(=O)Nc1ccc(OC)c(Cl)c1)n2C` was tested, and the activation was 3.27% (inactive).
`Cc1cccc(N2CCN(C(=O)c3cnc(N4CCCC4)nc3C)CC2)c1C` was tested, and the activation was 36.6% (inactive).
`COc1cccc(CNC(=O)Cc2csc3nc(-c4ccccc4)cn23)c1` was tested, and the activation was -4.88% (inactive).
`CCOc1cccc(NC(=O)CSc2ncc(-c3ccc(Cl)cc3)[nH]2)c1` was tested, and the activation was -15.1% (inactive).
In the case of `O=C(O)CCCc1ccccc1`, the activation is reported as 6.7% (inactive).
In the case of `COc1ccccc1CNc1nccn(-c2ccc(F)cc2)c1=O`, the activation is reported as 30.2% (inactive).
With `Cc1ccccc1Cn1nc(C)c(NC(=O)c2cc(-c3ccc(F)cc3)on2)c1C` the activation was 6.09% (inactive).
With `CCOC(=O)c1c(C)[nH]c(CCC(=O)NCCCN2CCN(c3cccc(Cl)c3)CC2)c1C` the activation was 3.48% (inactive).
With `Cc1ccc(C)c(Oc2c(C(F)(F)F)oc3c(CN4CCN(C)CC4)c(O)ccc3c2=O)c1` the activation was -14.3% (inactive).
For `O=C(Nc1nnc(C2CC(=O)N(c3ccc(Cl)cc3)C2)s1)c1ccco1` (stereo not given), the activation was -14.5% (inactive).
`CCOC(=O)c1c(NC(=O)COc2cc(C)ccc2C(C)C)sc(C)c1C` was tested, and the activation was -11% (inactive).
With `COc1ccccc1N1CCN(CCCNC(=O)c2cnn(-c3ccccc3Cl)c2C2CCN(C(=O)OC(C)(C)C)CC2)CC1` the activation was -18.9% (inactive).
For `COc1cccc(-c2nnc3n(CCc4ccccc4)c(=O)c4ccccc4n23)c1O`, the activation was 77.1% (active).
In the case of `CCOc1ccc(CCNC(=O)c2csc3c2CCCCC3)cc1`, the activation is reported as 3.74% (inactive).
For `O=C(NCCc1ccccc1)c1ccc2c(c1)N(Cc1ccc(F)cc1)C(=O)c1ccccc1S2(=O)=O`, the activation was -31.8% (inactive).
In the case of `COc1ccc(-c2noc(CSc3nc4ccc(C)cc4[nH]3)n2)cc1`, the activation is reported as 23.5% (inactive).
In the case of `CCOC(=O)c1c(NC(=O)/C(C#N)=C/c2ccccc2)sc2c1CCC2`, the activation is reported as 13.3% (inactive).
`CSc1ccccc1-c1nnc(NC(=O)c2ccc3c(c2)OCCO3)o1` was tested, and the activation was -21.8% (inactive).
For `CCOC(=O)c1ccc(NC(=O)C2CCN(S(=O)(=O)c3ccc4c(c3)CCCC(=O)N4)CC2)cc1`, the activation was 68.9% (active).
`CN(Cc1ccccc1)C(=O)c1cn(C)c2ccc(S(=O)(=O)N3CCCCC3)cc2c1=O` was tested, and the activation was 13.1% (inactive).
For `COc1ccc(OC)c(NC(=O)C2CCCN(S(=O)(=O)c3ccc4c(c3)CCCC(=O)N4)C2)c1` (stereo not given), the activation was -4.17% (inactive).
With `COc1ccc(NC(=O)CSc2nc3ccccc3n2CC(=O)N2CCCCC2C)cc1` (stereo not given) the activation was -15.6% (inactive).
With `O=C(Nc1nnc(S(=O)(=O)N2CCCc3ccccc32)s1)c1cccc(F)c1` the activation was 45.3% (inactive).
With `CCc1ccccc1NC(=O)N1CCN(C(=O)c2nsc3ccccc23)CC1` the activation was -15.9% (inactive).
In the case of `OCc1cnc(SCc2ccc(F)cc2)n1Cc1ccc(F)cc1`, the activation is reported as 109% (active).
In the case of `Cc1csc2nc(COc3ccc(NC(=O)COc4ccccc4)cc3)cc(=O)n12`, the activation is reported as 63.9% (active).
In the case of `Cc1ccccc1NC(=O)Cn1cc(C(=O)c2cccs2)c2ccccc21`, the activation is reported as -6.21% (inactive).
With `CCC(Sc1nnc(-c2ccc(OC)cc2)c(-c2ccc(OC)cc2)n1)C(=O)NC1CCCCC1` (stereo not given) the activation was -11.5% (inactive).
In the case of `COc1ccc(-c2onc(C)c2C)cc1S(=O)(=O)NCCc1ccccc1`, the activation is reported as 3.28% (inactive).
With `COc1ccc(CNC(=O)Cc2coc3ccc(C(C)C)cc23)cc1` the activation was -15.8% (inactive).
With `Cc1ccc(O)c(NC(=O)CCS(=O)(=O)c2nc(-c3ccc4c(c3)OCO4)cc(C(F)(F)F)n2)c1` the activation was -25.7% (inactive).
In the case of `COc1cccc(N=C2SC(C(=O)Nc3cccc(Cl)c3)CC(=O)N2C)c1` (stereo not given), the activation is reported as 68.2% (active).
`CCc1nn(CCCN2CCN(c3cccc(Cl)c3)CC2)c(=O)n1CCOc1ccccc1` was tested, and the activation was 89.4% (active).
`CCOc1ccccc1NC(=O)Cn1c(=O)n(Cc2ccccc2)c(=O)c2c(C)c(C(=O)N(C)C)sc21` was tested, and the activation was -24.5% (inactive).
For `O=C(CSc1ncc(-c2ccccc2)[nH]1)Nc1ccc(F)cc1F`, the activation was -23.6% (inactive).
`COc1ccccc1-c1cc2nc(C)c(CCC(=O)O)c(C)n2n1` was tested, and the activation was -0.841% (inactive).
For `Cc1nn(Cc2ccc(F)cc2)c(C)c1NC(=O)c1cc(CC(C)C)on1`, the activation was 86.4% (active).
`Cn1nnnc1SCCNCc1ccc(Cl)c(Cl)c1` was tested, and the activation was -5.94% (inactive).
With `CC(C)c1ccc(NC(=O)c2ccc3c(O)c(S(=O)(=O)c4ccccc4)c(=O)[nH]c3c2)cc1` the activation was -0.853% (inactive).
`CCNC(=O)CC1C(=O)N(c2ccc(F)cc2)C(=O)N1Cc1ccc(C)cc1` (stereo not given) was tested, and the activation was 0.37% (inactive).
With `Cc1ccc(NC(=O)c2ccc(CN3CC(=O)N4CCCCC4C3=O)cc2)c(Cl)c1` (stereo not given) the activation was -8.29% (inactive).
For `COc1ccc(C)cc1Nc1nc2ccccc2c2nnc(C)n12`, the activation was 9.83% (inactive).
`COC(=O)c1cc(S(=O)(=O)N2CCN(c3cc(Cl)ccc3C)CC2)c[nH]1` was tested, and the activation was 13.7% (inactive).
